The text below walks through data of PubChem BioAssay (EPA / NIEHS).

Inconclusive results are not listed. Activity calls are given as the source filed them. Rule for the calls: active = hit-call score of the fitted dose curve at least 0.9, where 1 is the maximum; inconclusive = response in the unintended direction; inactive = score below 0.9.

The nature of experiment [1]: TAMU_HCS_1.5hr_SingleDonor1434_Cytotoxicity: Cytotoxicity Assessment using High-content Screening (HCS) Fluorescent Imaging for the Texas A&M University (TAMU) 1.5-hr Human Induced Pluripotent Stem Cell (iPSC)-derived Cardiotoxicity Assay (AID 2284234). In short, it runs like this:
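Human iPSC-derived cardiomyocytes dosed at 0.2, 1, 10, 100 uM final (0.5% DMSO) for 90 min at 37 C. Hoechst 33342-stained nuclei counted by 10x high-content imaging; POD is EC10, a 10% drop in total cell count versus DMSO.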

Experiment [2] is described as follows: TAMU_PeakParms_SingleDonor1434_QT: Texas A&M University (TAMU) 1.5-hr Human Induced Pluripotent Stem Cell (iPSC)-derived Cardiomyocytes Calcium (Ca+2) Flux Assay for Cardiotoxicity: QT (decay-rise ratio) (AID 2284235). In short, it runs like this:
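iPSC-derived cardiomyocytes (single donor 1434) dosed at 0.2, 1, 10, 100 uM final in 0.5% DMSO, 90 min at 37C. Ca2+ flux fluorescence decay/rise ratio; EC05 (5% increase versus DMSO) as POD, excluding beat-arrest and severe-notch data.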

For the compound `ClC1=C(Cl)[C@]2(Cl)[C@@H]3[C@@H]4C[C@@H]([C@H]5O[C@@H]45)[C@@H]3[C@@]1(Cl)C2(Cl)Cl`, the compound was classed as inactive in experiment [1] and in experiment [2]. Take `C=CC(N)=O`: in experiment [2], the result was inactive.
